# Test results from PubChem BioAssay AID540364 (The Scripps Research Institute Molecular Screening Center, 2011).
# Among all 360,000 compounds or so, about 2,000 (0.56%) were called active. This is one part of a sample in which actives are shown more often than they occur.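 Rule for the calls: active = activation above the average of all compounds screened plus 3 SD, cutoff fixed separately per campaign (cut at about 7.5% in these data); inactive = the rest.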
# Assay: FXN promoter activators, primary screen, cell-based, luciferase luminescence, HEK293 lucGAA850 (AID 540364);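 note: 0% = DMSO wells and 100% = 10 µM SAHA wells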
# Conditions: HEK293 lucGAA850 FXN promoter luciferase reporter, 24 h; at 6 µM; hits give high values; percent of 10 µM SAHA response
row,Compound,activation
1,COC(=O)CCSc1cc([N+](=O)[O-])cc2c1c(C1OCCS1)nn2-c1ccccc1 (stereo unspecified),4.76% (inactive)
2,Fc1ccc2nc(Nc3nc4c(s3)CCCC4)sc2c1,5.51% (inactive)
3,NC(c1csc(NC(=O)Nc2cccc(C(F)(F)F)c2)n1)C1CCCCC1 (stereo unspecified),0.57% (inactive)
4,CSc1ccc(-c2c(C#N)c(N)nc3c2c(C)nn3-c2ccccc2)cc1,0.67% (inactive)
5,CN(C)c1ccc(NC(=S)N(CCc2ccccc2)C2CC(=O)N(c3c(Cl)cccc3Cl)C2=O)cc1 (stereo unspecified),0.24% (inactive)
6,CCCS(=O)(=O)N1CCC(C(=O)NCCCN(C)Cc2ccccc2)CC1,-0.04% (inactive)
7,O=C(Cc1ccc(-n2c(=O)c3sccc3n(Cc3ccc(F)cc3)c2=O)cc1)NCc1ccco1,-1.57% (inactive)
8,O=c1oc2ccccc2cc1-c1csc(Nc2ccc(O)cc2)n1,22.5% (active)
9,COc1ccc(-c2cc(C(=O)NCCCN3CCCC3=O)c3ccccc3n2)cc1OC,0.37% (inactive)
10,Cc1cccc(NC(=O)CN2CCCN(S(=O)(=O)c3ccc(Br)s3)CC2)c1,0.67% (inactive)
11,CCCCCOc1ccc(CSC2=NCCN2)cc1[N+](=O)[O-],8.36% (active)
12,CCOCCCNC(=O)C(NC(=O)CNC(=O)c1ccccc1)c1ccc(C)cc1 (stereo unspecified),1.83% (inactive)
13,CCC(C)c1ccc(NC(=S)N2CCCC2)cc1 (stereo unspecified),2.31% (inactive)
14,CCOC(=O)c1nn(-c2cccc(C)c2)cc1C(=O)c1ccccc1,6.71% (inactive)
15,COc1ccc(CNC(=O)[C@@H]2CC=C[C@@H]3CCN(C4CC4)C(=O)[C@@H]32)cc1,-0.64% (inactive)
16,C=C1c2c(Cl)ccc(O)c2C(O)=C2C(=O)[C@]3(O)C(O)=C(C(N)=O)C(=O)[C@@H](N(C)C)[C@@H]3[C@@H](O)C12 (stereo partly specified),13.5% (active)
17,COc1ccc(OC)c(NC(=O)CSc2nc3cccnc3n2C)c1,1.38% (inactive)
18,CCOC(=O)C1CCN(C(=O)CN2C(=O)NC(C)(c3ccc4cc(OC)ccc4c3)C2=O)CC1 (stereo unspecified),-1.63% (inactive)
19,CC(=O)N1CCN(c2ccc(NCc3ccc(C(C)C)cc3)cc2)CC1,-1.92% (inactive)
20,CC1C/C(=N/NC(=O)c2cccs2)CC(C)(C)C1 (stereo unspecified),2.63% (inactive)
21,O=C1[C@H]2[C@@H](c3ccc(Cl)cc3)N3C(=O)N(c4cccc(F)c4)C(=O)[C@@]3(Cc3ccccc3)[C@H]2C(=O)N1C1CCCCC1,8.92% (active)
22,CC(C)N1C(=S)SC(C)(C)C1n1oc(=O)n(-c2ccc(Cl)c(Cl)c2)c1=O (stereo unspecified),-0.29% (inactive)
23,O=C1CSC2=NCN(c3ccccc3)CN12,1.46% (inactive)

row,Compound,activation
1,CC(=O)c1ccc(-c2cnc3c(NC=O)cc(-c4cccc(NS(C)(=O)=O)c4)cn23)cc1,-2.27% (inactive)
2,CCN1C(=NCCc2cccnc2)N[C@@H](c2ccccc2)[C@H](C(=O)OC)[C@H]1C,1.66% (inactive)
3,COc1cc2c(cc1CNC[C@H]1O[C@@H](n3cnc(C(N)=O)n3)[C@H](O)[C@@H]1O)OCO2,-0.43% (inactive)
4,Cc1ccc(NC(=O)c2sc3nc(N)c(C#N)cc3c2N)cc1,9.04% (active)
5,N#Cc1c(N)nc2c3c(sc(=N)c2c1N)NC(=O)CC3c1ccccc1Cl (stereo unspecified),9.37% (active)
6,CC(=O)N1c2ccc(S(=O)(=O)N3CCC(C(=O)NC4CCCC(C)C4C)CC3)cc2CC1C (stereo unspecified),1.08% (inactive)
7,COc1cc(NC(=S)NCCSc2ccc(C)cc2)cc(OC)c1,0.45% (inactive)
8,CCc1nnc(NC(=O)CSc2nnc(COc3ccc(C#N)cc3)n2-c2ccccc2)s1,0.66% (inactive)
9,COc1ccc(Nc2oc(-c3ccccc3Cl)nc2C#N)cc1,-4.29% (inactive)
10,O=C(NCc1ccco1)/C(=C/c1ccco1)NC(=O)c1ccccc1,1.61% (inactive)
11,CCOC(=O)c1[nH]c2ccc(C)cc2c1N=C(C)N(C)C,2.12% (inactive)
12,CC(C)(C)C(=O)c1cnc(Nc2ccccc2)s1,8.7% (active)
13,COc1ccc(C(C)(O)c2nc(-c3ccc(C)c(C)c3)cs2)cc1 (stereo unspecified),0.79% (inactive)
14,CC1(c2ccc(Cl)cc2Cl)NC(=O)N(CC(=O)Nc2cccnc2Cl)C1=O (stereo unspecified),0.61% (inactive)
15,Cn1c(=O)n(C)c(=O)n(CC(=O)N2CCCCC2)c1=O,-1.79% (inactive)
16,CC12C(=O)N(c3ccccc3)C(=O)C1C(c1ccccc1)N1CCCN12 (stereo unspecified),-0.94% (inactive)
17,COc1ccccc1N1CCN(C(=O)c2cc(-c3ccc(Br)cc3)on2)CC1,17.8% (active)
18,CC(C)(C)N1C(=O)[C@H]2[C@@H](c3ccc(Br)cc3)N3C(=O)N(c4cccc(Cl)c4)C(=O)[C@@]3(C)[C@H]2C1=O,14.1% (active)
19,COC(=O)c1ccc(NC(=O)CSc2nc(N)c(NC(=O)c3ccc(Br)o3)c(=O)[nH]2)cc1,1.31% (inactive)
20,Cc1cnc(C(=O)OCc2c(C)cc(C(C)(C)C)cc2C)cn1,1.56% (inactive)
21,O=c1[nH]cnc2c1c(-c1ccccc1)cn2-c1ccc(F)cc1,8.36% (active)
22,CCCCCCCCCCCCN1[C@@H](CC(C)=O)c2cc(F)cc(F)c2S1(=O)=O,0.59% (inactive)
23,CCN(CC)CCN1C(=O)C2C(C(=O)Nc3ccc(Br)cc3)C3C=CC2(O3)C1C(=O)NC1CCCCC1 (stereo unspecified),-1.41% (inactive)

row,Compound,activation
1,COCc1cc(C)nc(Nc2cc(C)ccc2C)c1C#N,-0.89% (inactive)
2,Fc1ccc(CNc2nc3ccccc3n3nnnc23)cc1,4.29% (inactive)
3,COc1cccc(N(C(=O)c2ccn[nH]2)C2(C(=O)Nc3c(C)cccc3C)CCCCC2)c1,-6.45% (inactive)
4,CCCNC(=O)CCc1c(C)nc2c(c(C)nn2-c2ccc(C)cc2)c1C,0.2% (inactive)
5,O=C1COc2c1ccc(O)c2O,1.71% (inactive)
6,O=C(N/N=C/c1ccco1)c1csc2c1CCCC2,1.3% (inactive)
7,CCCCc1ccc(S(=O)(=O)NC(=O)C2(C)CCN2C(=O)c2c(C)noc2C)cc1 (stereo unspecified),1.5% (inactive)
8,CC(C)(C)NC(=O)C(c1ccco1)N(Cc1ccc2c(c1)OCO2)C(=O)Cn1nnc2ccccc21 (stereo unspecified),-3.64% (inactive)
9,CCOC(=O)c1ccc(N=C2SC(C(=O)NC)CC(=O)N2CCc2ccccc2)cc1 (stereo unspecified),0.94% (inactive)
10,OC(c1ccccc1)c1nc(/C=C/c2ccc(C(F)(F)F)cc2)cs1 (stereo unspecified),1% (inactive)
11,Cc1ccc2[nH]c(=O)c(COC(=O)c3ccccn3)cc2c1,-0.35% (inactive)
12,Cc1onc(-c2c(F)cccc2Cl)c1C(=O)OCC(=O)N1C(C)CCCC1C (stereo unspecified),0.34% (inactive)
13,CCN1C(=O)[C@H]2[C@@H](c3ccc(C)cc3)N3C(=O)N(c4cccc(Br)c4)C(=O)[C@@]3(CC)[C@H]2C1=O,5.85% (inactive)
14,Cc1cc(C)nc(S/C=C/C(=O)c2ccccc2)n1,14.6% (active)
15,O=C(NC1CCCC1)C(c1ccco1)N(C(=O)c1csnn1)c1ccccc1 (stereo unspecified),0.36% (inactive)
16,Fc1c(F)c(C(F)(F)F)c(F)c(F)c1N1CCN(c2ccc3nnc(C(F)(F)F)n3n2)CC1,-0.98% (inactive)
17,O=C1CS(=O)CN1c1ccc(Oc2ccccc2)cc1 (stereo unspecified),0.15% (inactive)
18,Cc1ccc(C)c(OCCC(=O)OCC(=O)NC(=O)NCc2ccccc2)c1,1.32% (inactive)
19,CCOC(=O)C(=Cc1ccccc1)C(=O)c1ccccc1,-4.25% (inactive)
20,CCOc1cc(CNCc2ccccn2)ccc1OCC(=O)NC(C)(C)C,-1.18% (inactive)
21,CCOc1ccccc1NS(=O)(=O)c1cc2c3c(c1)C(C)C(=O)N3CCC2 (stereo unspecified),3.36% (inactive)
22,O=C(COc1ccc(Cl)cc1Cl)NCCCNC(=O)c1cnccn1,7.84% (active)
23,COc1cc(C#Cc2ccc3cc(CCCO)oc(=O)c3c2)cc(OC)c1,7.61% (active)

row,Compound,activation
1,COc1ccc(C2Nc3ccccc3C(=O)N2Cc2ccccc2)cc1Cn1nnc2ccccc21 (stereo unspecified),-2.6% (inactive)
2,CC1CC2=C(CC1/C=N/NC(N)=S)C(C)(C)CCC2 (stereo unspecified),-2.98% (inactive)
3,N#C/C(=C(\O)CCl)c1nnc2n1CCCCC2,-0.95% (inactive)
4,COC(=O)CSc1snnc1-c1ccc(Cl)c(Cl)c1,2.88% (inactive)
5,COCC(C)n1c(SCc2ccc(C(=O)OC)o2)nc2ccccc2c1=O (stereo unspecified),2.64% (inactive)
6,C[C@H](CO)N1C[C@H](C)[C@@H](CN(C)S(=O)(=O)c2ccc(Oc3ccccc3)cc2)OCc2cn(nn2)CCCC1=O,-2.73% (inactive)
7,O=C(/C=C/c1cc2c(cc1Br)OCO2)NCc1ccc(Cl)cc1,1.84% (inactive)
8,COc1ccc([C@@H]2[C@@H]3C(=O)N(C(C)(C)C)C(=O)[C@@H]3[C@]3(Cc4ccccc4)C(=O)N(c4cccc(Br)c4)C(=O)N23)cc1,0.35% (inactive)
9,O=C(Nc1ccc2c(c1)OCCO2)c1ccoc1,0.23% (inactive)
10,O=S(=O)(c1ccccc1)N1CCc2ccccc21,1.28% (inactive)
11,COc1ccc(-c2nnc(SCC(=O)c3cccs3)o2)c(OC)c1,7.8% (active)
12,CCC(=O)NC(=Nc1nc2ccccc2s1)NC(=O)CC,8.95% (active)
13,CC(=O)Nc1cc(-c2ccccc2N(C)C)cn2c(-c3ccc(F)c(Cl)c3)cnc12,1.24% (inactive)
14,CCOc1ccc(NC(=O)CN(C)C(=O)COc2cccc(CC)c2)cc1OCC,0.68% (inactive)
15,Cc1nnc(Sc2nc3c(c(=O)[nH]c(=O)n3C)n2Cc2ccccc2)s1,21.3% (active)
16,CCN1C[C@@H]2[C@@H]3C(=O)N(Cc4ccccc4)C(=O)[C@@H]3[C@](Cc3ccccc3)(C(=O)OC)N2C1=NC1CCCCC1,0.85% (inactive)
17,O=C(NCc1cccnc1)Nc1cccc(NC(=O)NCc2cccnc2)c1F,0.81% (inactive)
18,CC(C)NC(=O)C1(C)CCCCN1Cc1cccc(C(F)(F)F)c1 (stereo unspecified),0.98% (inactive)
19,CCC1CO/C(=C(\C(=C(Cl)Cl)N2CCOCC2)[N+](=O)[O-])N1 (stereo unspecified),1.9% (inactive)
20,COc1ccc(C2CC(=O)Nc3sc(=N)c4c(N)c(C#N)c(N)nc4c32)cc1OC (stereo unspecified),5.47% (inactive)
21,CC1CCC2(CC1)NC(=O)N(Cc1nnc(-c3cccs3)o1)C2=O (stereo unspecified),1.39% (inactive)
22,COc1ccc(Nc2nc(NCc3ccco3)nc(N/N=C/c3ccccc3Cl)n2)cc1,0.27% (inactive)
